# Results filed as inconclusive are left out. Where a call stands in place of a potency, no number is given. Unmarked numbers belong to inactive results. Active and inactive are the calls of the source. The call rests on the fitted dose curve; in most records, active means well fitted curve in the direction sought with a large enough effect; inconclusive means small, poorly fitted or top-dose-only effect, or another doubt; inactive means no such curve, though single readings can be large; an effect the other way counts as inactive or inconclusive.
# Legend:
# [1] = qHTS of pediatric cancer cell lines to identify multiple opportunities for drug repurposing: Confirmatory screen for Rh41 cells (AID 1347123);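 further: 48 h compound exposure; nearly all actives have a fitted effect of over 60% in size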; further: potency means the concentration at half of the fitted maximal effect
# In short: (§1)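 Viability after 48 h compound treatment at 37C, 500-1,000 cells/well, read as ATP luminescence with CellTiter-Glo. Primary screens used 11-point (MIPE, 0.78 nM-46 µM) or 8-point (NPC, 0.59 nM-46 µM) final concentrations; follow-up screens used 11-point dilutions.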
# [2] = qHTS of pediatric cancer cell lines to identify multiple opportunities for drug repurposing: Confirmatory screen for Rh18 cells (AID 1347125); further: nearly all actives have a fitted effect of over 55% in size; further: potency means the concentration at half of the fitted maximal effect
# In short: as §1
# [3] = qHTS of pediatric cancer cell lines to identify multiple opportunities for drug repurposing: Confirmatory screen for Saos-2 cells (AID 1347127); further: nearly all actives have a fitted effect of over 60% in size; further: potency means the concentration at half of the fitted maximal effect
# In short: as §1
# [4] = qHTS of pediatric cancer cell lines to identify multiple opportunities for drug repurposing: Confirmatory screen for OHS-50 cells (AID 1347128);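 further: compound exposure lasted 48 h at 37 degrees C; nearly all actives have a fitted effect of over 55% in size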; further: potency means the concentration at half of the fitted maximal effect
# In short: as §1
# [5] = qHTS of pediatric cancer cell lines to identify multiple opportunities for drug repurposing: Confirmatory screen for SK-N-SH cells (AID 1347129);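 further: cells exposed to compound for 48 h before viability read; nearly all actives have a fitted effect of over 60% in size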; further: potency means the concentration at half of the fitted maximal effect
# In short: as §1
# [6] = qHTS of pediatric cancer cell lines to identify multiple opportunities for drug repurposing: Confirmatory screen for U-2 OS cells (AID 1347122); further: nearly all actives have a fitted effect of over 65% in size; further: potency means the concentration at half of the fitted maximal effect
# In short: as §1
# [7] = qHTS of pediatric cancer cell lines to identify multiple opportunities for drug repurposing: Confirmatory screen for RD cells (AID 1347124);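 further: cells exposed to compound for 48 h before viability readout; nearly all actives have a fitted effect of over 65% in size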; further: potency means the concentration at half of the fitted maximal effect
# In short: as §1
# [8] = tested on: Zika virus NS2B-NS3 protease (unlinked complex); test: Primary screen GU Rhodamine qHTS for Zika virus inhibitors: Unlinked NS2B-NS3 protease assay (AID 1347159); further: nearly all actives have a fitted effect of over 60% in size
# In short: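 In dose–response format, inhibition of unlinked protease (25 nM) was measured with 1.5 microM bis-peptide Rhodamine110 substrate. Aprotinin served as the intraplate control.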
# [9] = tested on: Zika virus NS2B-NS3 protease (linked construct); test: Primary screen NINDS Rhodamine qHTS for Zika virus inhibitors (AID 1347160); further: nearly all actives have a fitted effect of over 55% in size
# In short: (§2)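 Each compound, titrated, sat 15 min with 25 nM linked protease before 1.5 microM Rhodamine110 substrate went in. Fluorescence gain over the next 15 min, in pH 8.0 Tris with Tween 20, gave Hill-fitted curves.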
# [10] = biological target: N-terminal Xaa-Pro-Lys N-methyltransferase 1 (Homo sapiens) (UniProt Q9BV86); test: qHTS Assay for Inhibitors of N-terminal methyltransferase 1 (NTMT1): LOPAC validation of the NTMT1 SAHH-coupled ThioGlo3 Assay (AID 1347143);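 further: SAH from peptide methylation measured as thiol fluorescence via SAHH coupling and ThioGlo3; nearly all actives have a fitted effect of over 70% in size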; further: potency means the concentration at half of the fitted maximal effect
# In short: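 Steps: dispense 125nM NTMT1; pin-transfer test compounds at several concentrations, with 1uM RCC1-6 peptide as control; incubate 1 min; start with reagent holding 100uM SAM, 10uM SAHH, 15uM ThioGlo3; read at 0 and 30 min.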
# Furin (Homo sapiens) = Furin (Homo sapiens) (UniProt P09958); test: Furin counterscreen qHTS for Zika virus inhibitors (AID 1347149);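 further: purified recombinant full-length human furin enzyme at 5 nM; fluorescence gain from furin cutting a BOC-RVRR-AMC peptide substrate over 15 min; top concentration of the series differs between compounds; nearly all actives have a fitted effect of over 70% in size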
# In short: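 Counterscreen measures cleavage of 2 microM BOC-RVRR-AMC, below its ~15 microM Km, by 5 nM full-length human furin at pH 7.0 after a 15-min compound preincubation. Inhibition derives from the 15-min fluorescence increase at 37C.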
# [11] = tested on: Zika virus NS2B-NS3 protease (unlinked); test: Optimization of GU AMC qHTS for Zika virus inhibitors: Unlinked NS2B-NS3 protease assay (AID 1347151); further: nearly all actives have a fitted effect of over 80% in size; further: potency means the concentration at half of the fitted maximal effect; on activity change, negative = inhibition: series mostly up to about 52 µM
# In short: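 Fluorescence gain (340/450 nm) over 15 min at room temperature, ~20% conversion, gave percent inhibition fitted to a 4-parameter Hill equation; enzyme was unlinked NS2B-NS3 (25 nM final), pH 8.0 Tris buffer.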
# [12] = tested on: Zika virus NS2B-NS3 protease (linked construct); test: Confirmatory screen NINDS AMC qHTS for Zika virus inhibitors (AID 1347152); further: top concentration of the series differs between compounds; nearly all actives have a fitted effect of over 70% in size
# In short: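 IC50s from 4-parameter Hill fits of percent inhibition, based on AMC fluorescence gain (340/450 nm) over 15 min with 10 microM Bz-Nle-KRR-AMC. Enzyme: 1 nM linked NS2B-NS3 in Tris-HCl pH 8.0; 15-min compound preincubation.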
# [13] = tested on: Zika virus NS2B-NS3 protease (unlinked complex); test: Confirmatory screen GU AMC qHTS for Zika virus inhibitors (AID 1347153); further: nearly all actives have a fitted effect of over 70% in size
# In short: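 Unlinked NS2B-NS3 complex (25 nM) in 10 mM Tris-HCl pH 8.0, 0.01% Tween 20 preincubated 15 min with compound, then 10 microM Bz-Nle-KRR-AMC (Km 18.3 µM). Fluorescence change over 15 min, normalized, Hill-fitted.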
# [14] = tested on: Zika virus NS2B-NS3 protease; test: Primary screen GU AMC qHTS for Zika virus inhibitors (AID 1347154); further: nearly all actives have a fitted effect of over 70% in size
# In short: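 Unlinked Zika NS2B hydrophilic domain–NS3 protease complex at 25 nM in 10 mM Tris-HCl pH 8.0, 0.01% Tween 20, with an AMC peptide substrate. Fluorescence change (340/450 nm) over 15 min at room temperature, normalized to controls, fitted to 4-parameter Hill.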
# [15] = Confirmatory screen NINDS Rhodamine qHTS for Zika virus inhibitors (AID 1347161)
# In short: as §2
# N-terminal Xaa-Pro-Lys N-methyltransferase 1 (Homo sapiens), sequence (Q9BV86 whole entry, looked up): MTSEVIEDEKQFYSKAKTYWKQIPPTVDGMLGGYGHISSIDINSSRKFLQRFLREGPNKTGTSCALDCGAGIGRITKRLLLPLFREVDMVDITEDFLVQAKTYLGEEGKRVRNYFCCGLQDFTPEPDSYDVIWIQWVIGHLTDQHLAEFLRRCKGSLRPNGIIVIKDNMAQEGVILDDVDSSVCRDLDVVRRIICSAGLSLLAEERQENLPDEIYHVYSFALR
# Furin (Homo sapiens), sequence (P09958 whole entry, looked up): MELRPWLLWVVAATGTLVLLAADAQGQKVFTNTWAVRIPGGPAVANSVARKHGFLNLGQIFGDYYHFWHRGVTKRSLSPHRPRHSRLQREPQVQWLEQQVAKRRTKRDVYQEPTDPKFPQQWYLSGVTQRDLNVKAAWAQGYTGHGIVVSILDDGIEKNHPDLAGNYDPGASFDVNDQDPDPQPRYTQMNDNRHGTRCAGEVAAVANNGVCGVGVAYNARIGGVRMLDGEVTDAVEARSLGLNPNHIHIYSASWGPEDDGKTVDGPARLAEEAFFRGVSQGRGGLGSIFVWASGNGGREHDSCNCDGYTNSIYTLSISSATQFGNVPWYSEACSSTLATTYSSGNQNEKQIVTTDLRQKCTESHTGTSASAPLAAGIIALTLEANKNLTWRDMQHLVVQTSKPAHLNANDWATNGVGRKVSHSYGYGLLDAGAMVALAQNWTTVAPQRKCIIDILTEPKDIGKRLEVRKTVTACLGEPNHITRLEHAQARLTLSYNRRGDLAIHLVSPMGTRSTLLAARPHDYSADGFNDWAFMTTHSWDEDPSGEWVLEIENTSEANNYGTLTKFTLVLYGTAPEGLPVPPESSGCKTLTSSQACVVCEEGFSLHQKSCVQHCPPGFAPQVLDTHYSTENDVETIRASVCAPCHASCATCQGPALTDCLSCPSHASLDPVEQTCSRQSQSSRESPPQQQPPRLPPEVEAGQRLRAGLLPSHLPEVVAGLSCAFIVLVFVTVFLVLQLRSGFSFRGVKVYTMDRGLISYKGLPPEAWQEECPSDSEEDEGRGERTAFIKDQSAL
smiles,measurement,setting,value
Oc1cccc(-c2nc(N3CCOCC3)c3oc4ncccc4c3n2)c1,Potency,[1],0.522 µM (active)
same,Potency,[2],1.7 µM (active)
same,Potency,[3],0.38 µM (active)
same,Potency,[4],3.02 µM (active)
same,Potency,[5],4.18 µM (active)
CS(=O)(=O)c1ccc(C(=O)Nc2ccc(Cl)c(-c3ccccn3)c2)c(Cl)c1,Potency,[6],inactive
same,Potency,[7],inactive
same,Potency,[2],inactive
same,Potency,[4],inactive
same,Potency,[5],inactive
same,Potency,[8],inactive
same,Potency,[9],inactive
CCN(CC)CCCC(C)Nc1ccnc2cc(Cl)ccc12 (stereo not drawn),Potency,[6],inactive
same,Potency,[1],inactive
same,Potency,[7],inactive
same,Potency,[2],inactive
same,Potency,[3],inactive
same,Potency,[4],inactive
same,Potency,[5],inactive
same,Potency,[10],inactive
same,Potency,Furin (Homo sapiens),inactive
same,Potency,[11],15 µM (active)
same,Potency,[12],inactive
same,Potency,[13],inactive
same,Potency,[14],inactive
same,"activity change, negative = inhibition",[8],52.4% [at 19.1 µM]
same,outcome,[9],inactive [at 10.7 µM]
same,Potency,[15],inactive
C#Cc1cccc(Nc2ncnc3cc(OCCOC)c(OCCOC)cc23)c1,Potency,[1],9.27 µM (active)
same,Potency,[7],inactive
same,Potency,[2],inactive
same,Potency,[3],inactive
same,Potency,[5],inactive
same,Potency,[14],inactive
same,Potency,[8],inactive
same,Potency,[9],inactive
CC(C=CC1=C(C)CCCC1(C)C)=CC=CC(C)=CC(=O)O,Potency,[6],inactive
same,Potency,[7],inactive
same,Potency,[2],inactive
same,Potency,[4],inactive
same,Potency,[5],inactive
same,Potency,[14],inactive
CN1CCN(CCCN2c3ccccc3Sc3ccc(C(F)(F)F)cc32)CC1,Potency,[6],23.3 µM (active)
same,Potency,[1],14.7 µM (active)
same,Potency,[7],23.3 µM (active)
same,Potency,[2],20.8 µM (active)
same,Potency,[3],20.8 µM (active)
same,Potency,[4],20.8 µM (active)
same,Potency,[5],16.6 µM (active)
same,Potency,[10],44.7 µM (active)
same,Potency,[11],inactive
same,Potency,[12],inactive
same,Potency,[13],inactive
same,Potency,[14],inactive
same,Potency,[15],inactive
Cc1oncc1C(=O)Nc1ccc(C(F)(F)F)cc1,Potency,[6],inactive
same,Potency,[1],inactive
same,Potency,[2],inactive
same,Potency,[3],inactive
same,Potency,[4],inactive
same,Potency,[5],inactive
same,Potency,[10],inactive
same,Potency,[11],inactive
same,Potency,[14],inactive
COc1cccc2cc(-c3nc(C4CCC(C(=O)O)CC4)n4ncnc(N)c34)[nH]c12 (stereo not drawn),Potency,[1],2.08 µM (active)
same,Potency,[7],inactive
same,Potency,[4],inactive
same,Potency,[5],10.5 µM (active)
same,Potency,[8],inactive
same,Potency,[9],inactive
CCC(C)(C)C(=O)O[C@H]1C[C@@H](C)C=C2C=C[C@H](C)[C@H](CC[C@@H]3C[C@@H](O)CC(=O)O3)[C@H]21,Potency,[6],10.4 µM (active)
same,Potency,[3],2.33 µM (active)
same,Potency,[5],5.26 µM (active)
same,Potency,[14],inactive
NCCCC(N)(C(=O)O)C(F)F (stereo not drawn),Potency,[6],inactive
same,Potency,[1],inactive
same,Potency,[7],inactive
same,Potency,[2],inactive
same,Potency,[3],inactive
same,Potency,[4],inactive
same,Potency,[5],inactive
same,Potency,[10],inactive
same,Potency,[11],inactive
same,Potency,[14],inactive
Nc1nc2c(ncn2COCCO)c(=O)[nH]1,Potency,[6],inactive
same,Potency,[1],inactive
same,Potency,[7],inactive
same,Potency,[2],inactive
same,Potency,[3],inactive
same,Potency,[4],inactive
same,Potency,[5],inactive
same,Potency,[10],inactive
same,Potency,[11],inactive
same,Potency,[14],inactive
CCOc1ccn(-c2ccc(F)cc2)c(=O)c1C(=O)Nc1ccc(Oc2ccnc(N)c2Cl)c(F)c1,Potency,[6],inactive
same,Potency,[7],inactive
same,Potency,[5],inactive
same,Potency,[14],inactive
same,Potency,[8],inactive
same,Potency,[9],inactive
Cc1c(C)c2c(c(C)c1O)CCC(C)(COc1ccc(CC3SC(=O)NC3=O)cc1)O2 (stereo not drawn),Potency,[1],inactive
same,Potency,[7],inactive
same,Potency,[3],inactive
same,Potency,[5],inactive
same,Potency,[14],inactive
COc1ccc(-c2oc3cc(OC)ccc3c2C(=O)c2ccc(C#N)cc2)cc1,Potency,[6],inactive
same,Potency,[1],inactive
same,Potency,[7],inactive
same,Potency,[2],inactive
same,Potency,[3],inactive
same,Potency,[4],inactive
same,Potency,[5],inactive
same,Potency,[14],inactive
Cn1cnc2c(F)c(Nc3ccc(Br)cc3Cl)c(C(=O)NOCCO)cc21,Potency,[6],16.5 µM (active)
same,Potency,[1],inactive
same,Potency,[7],inactive
same,Potency,[2],inactive
same,Potency,[3],inactive
same,Potency,[14],inactive
same,Potency,[8],inactive
same,Potency,[9],inactive
O=C(c1cc(Cc2n[nH]c(=O)c3ccccc23)ccc1F)N1CCN(C(=O)C2CC2)CC1,Potency,[1],9.27 µM (active)
same,Potency,[7],inactive
same,Potency,[2],inactive
same,Potency,[3],inactive
same,Potency,[4],inactive
same,Potency,[5],14.8 µM (active)
same,Potency,[14],inactive
same,Potency,[8],inactive
same,Potency,[9],inactive
NC(N)=NC(=O)c1nc(Cl)c(N)nc1N,Potency,[6],7.37 µM (active)
same,Potency,[1],inactive
same,Potency,[7],inactive
same,Potency,[2],inactive
same,Potency,[4],inactive
same,Potency,[5],inactive
same,Potency,[10],50.1 µM (active)
same,Potency,[11],23.8 µM (active)
CO[C@@H]1[C@H](N(C)C(=O)c2ccccc2)C[C@H]2O[C@]1(C)n1c3ccccc3c3c4c(c5c6ccccc6n2c5c31)C(=O)NC4,Potency,[6],inactive
same,Potency,[1],inactive
same,Potency,[2],4.14 µM (active)
same,Potency,[5],inactive
Nc1nc2ccc(OC(F)(F)F)cc2s1,Potency,[1],inactive
same,Potency,[7],inactive
same,Potency,[2],inactive
same,Potency,[4],18.5 µM (active)
same,Potency,[5],inactive
same,Potency,[10],inactive
same,Potency,[11],inactive
same,Potency,[14],inactive
NC(=O)c1ccc(I)c([N+](=O)[O-])c1,Potency,[6],inactive
same,Potency,[1],43.7 µM (active)
same,Potency,[7],inactive
same,Potency,[2],inactive
same,Potency,[3],inactive
same,Potency,[4],inactive
same,Potency,[5],55.4 µM (active)
same,Potency,[14],inactive
